Most compounds without a hit are left out; they make up all but 5.7% or so of the library.
GLP1R inv ag: acts as inverse agonist at human GLP-1 receptor. HEK293 GLP-1R CRE-luciferase, luminescence, 24 h; GLP-1R form is constitutively active. Potency, µM (top dose mostly 38.3 µM), hits mostly inhibitors. 410,000 tested, 1.6% active. AID 624417; further: nearly all actives have a fitted effect of over 55% in size
Target sequence (P43220 whole entry, looked up): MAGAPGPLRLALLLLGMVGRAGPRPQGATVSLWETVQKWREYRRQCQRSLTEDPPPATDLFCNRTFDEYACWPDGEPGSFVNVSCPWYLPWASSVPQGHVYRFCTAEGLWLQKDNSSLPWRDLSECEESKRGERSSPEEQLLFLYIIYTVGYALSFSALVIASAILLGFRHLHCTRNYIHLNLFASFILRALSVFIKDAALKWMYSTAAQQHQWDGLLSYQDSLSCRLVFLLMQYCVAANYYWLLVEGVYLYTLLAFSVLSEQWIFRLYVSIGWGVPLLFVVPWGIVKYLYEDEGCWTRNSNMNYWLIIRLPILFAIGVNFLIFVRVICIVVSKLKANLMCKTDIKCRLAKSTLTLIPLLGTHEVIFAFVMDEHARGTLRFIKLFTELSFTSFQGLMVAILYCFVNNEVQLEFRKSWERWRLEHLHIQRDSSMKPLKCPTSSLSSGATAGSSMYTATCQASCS
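Cells are plated, allowed 12 hours at 37 deg C, then treated with compounds for 24 hr before luciferase detection reagent is added and luminescence is read after 12 min at room temperature. The HEK293 line carries constitutively active GLP-1R with a cAMP-responsive reporter.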
ClpP mod: qHTS Assay for Activators of ClpP; purified B. subtilis ClpP, FRET peptide cleavage, 20 min; ATP-dependent Clp protease proteolytic subunit (Bacillus subtilis (strain 168)), P80244; Potency, µM (highest dose often 57.5 µM); 340,000 tested, 1.9% active; active means well fitted falling curve with a large enough effect; inconclusive means small, poorly fitted or top-dose-only effect; inactive means no such curve, though single readings can be large or run the other way; further: the source files actives as falling curves though it sought activators and does not explain the sign; nearly all actives have a fitted effect of over 65% in size
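ClpP 10 microg/mL final, pH 8 Tris/KCl buffer with BSA, glycerol, Tween-20; compound pinned in; FRET-FV substrate; RT 20 min; Ex320/Em430; ΔFRET vs ADEP 5.8 microM, DMSO, no enzyme.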
HEK293 tox: cytotoxicity counter-screen for GLP-1 receptor inverse agonists; HEK293 cAMP-luciferase reporter cells, luminescence, 24 h; Potency, µM (titrated, usually from 38.3 µM), hits mostly inhibitors; 410,000 tested, 0.13% active; AID 624418;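 further: loss of luciferase light is scored as toxicity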
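Quantitative HTS format, 1536 wells, 200 cells/uL seeded. Compounds: 23 nL, 24 h, 37 °C. Detection: luciferase reagent, luminescence at 12 min RT; decreased signal taken as cytotoxic.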
DRD3 antagonist: antagonists of human D3 dopamine receptor; max response, negative = inhibition, %; D3R cells, DiscoveRx beta-arrestin luminescence, antagonist mode; hits give low values; AID 652054; P35462; 360,000 tested, 2.5% active; in the data active means max response below about -50%; inconclusive means no clear call, values can overlap the other calls
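Cells plated overnight at 1500 cells/well, then exposed to library compounds with dopamine controls for 90 minutes at 37 degrees C. DiscoveRx reagent added for 30–60 minutes at room temperature; luminescence read, quantitative HTS format.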
D3 ag: agonists of human D3 dopamine receptor | 410,000 tested, 0.58% active | D3R DiscoveRx beta-arrestin cells, luminescence, 90 min | max activation, % | AID 652048; in the data active means max activation above about 30%
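Agonist mode: compounds and dopamine controls were applied to plated cells for 90 min at 37 degrees C after an overnight attachment at 1500 cells/well. Luminescent read-out followed 30 - 60 minutes at room temperature with DiscoveRx detection reagent.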
GLP1R ag: agonists of human GLP-1 receptor | 380,000 tested, 0.007% active | AID 624172 | HEK293 GLP-1R CRE-luciferase, luminescence, 4-6 h; cells express a hypersensitive GLP-1R form | P43220 | Potency, µM (top dose mostly 45.6 µM), actives largely listed as activators
Of the large screens only hits and unclear results are named; the others gave an inactive call. Unless noted, the call rests on the fitted dose curve; in most records, active means well fitted curve in the direction sought with a large enough effect; inconclusive means small, poorly fitted or top-dose-only effect, or another doubt; inactive means no such curve, though single readings can be large; an effect the other way counts as inactive or inconclusive.

CCCCC(=O)NCc1ccc(Cl)cc1	ClpP mod 20µM
Cc1cccc(N=C2NC(=O)/C(=C3/C(=O)N(C)c4ccccc43)S2)c1C	GLP1R inv ag inconclusive, HEK293 tox inconclusive, DRD3 antagonist -93
FC(F)(F)c1cccc(NC(=S)Nc2ccc(Cl)c(Cl)c2)c1	GLP1R inv ag inconclusive (no result: ClpP mod)
COc1cc(C2CC(=O)Nc3c2c(=O)n(C)c2ncnn32)cc(OC)c1OC (configuration not stated)	none (no result: DRD3 antagonist)
CCOc1cccc(CN2CCN(CCCc3ccccc3)C(CCO)C2)c1O (configuration not stated)	GLP1R inv ag inconclusive
CCOc1ccc2nc(N/C(N)=N/C(=S)Nc3ccc(C)c(C)c3)nc(C)c2c1	ClpP mod 25.1µM
CCCCC(=O)NC(c1ccco1)c1cc(Cl)c2cccnc2c1O (configuration not stated)	GLP1R inv ag inconclusive, HEK293 tox inconclusive (no result: ClpP mod)
COc1ccc(CN2CCN(c3cc(C)nc4c5c(C)cc(C)nc5nn34)CC2)cc1F	ClpP mod 11µM
CC1CCN(CCCNS(=O)(=O)c2ccc3c(c2)CCN3C(=O)C2CC2)CC1	none
Cc1ccc(C(C)C)cc1OCC(=O)N/N=C/c1ccc2c(c1)OCCO2	GLP1R inv ag inconclusive, D3 ag 48
Cc1nn(C(C)(C)C)c(OC(=O)C2CCCC2)c1S(=O)(=O)c1ccccc1	GLP1R inv ag inconclusive, ClpP mod 11µM
COc1ccc(CNC(=O)C2(c3ccc(Cl)cc3)CC2)cc1	GLP1R inv ag 10µM (no result: ClpP mod)
c1ccc(OCCN2CCN(Cc3nc(-c4ccc5c(c4)OCO5)no3)CC2)cc1	GLP1R inv ag inconclusive, DRD3 antagonist inconclusive, D3 ag 73
CCN(CC)S(=O)(=O)c1ccc(-c2nnc(SCC(=O)Nc3nc(C)cs3)o2)cc1	none
CCNC(=O)C1(C)CCN(Cc2ccc(-c3ccccc3)cc2)C1 (configuration not stated)	GLP1R inv ag inconclusive, DRD3 antagonist inconclusive
CC1O[C@@H](OCC2O[C@@H](Oc3cc(O)c4c(c3)OC(c3ccc(O)cc3)CC4=O)[C@H](O)[C@@H](O)[C@@H]2O)[C@H](O)[C@H](O)[C@H]1O (some centres not stated)	DRD3 antagonist -58.1
CCC1S/C(=N\S(=O)(=O)c2cccs2)N(C2CCCCC2)C1=O (configuration not stated)	ClpP mod 28.2µM
O=C(NC(=S)NNC(=O)c1ccccc1O)c1cccs1	D3 ag 37.0 (no result: ClpP mod)
COc1ccc(-c2cn3c(n2)sc2cc(C(=O)NCc4cccs4)ccc23)cc1	none (no result: DRD3 antagonist, GLP1R ag)
CC(C)(C)c1ccc(CN2CCN(C(c3ccccc3)c3ccc(Cl)cc3)CC2)cc1 (configuration not stated)	none (no result: GLP1R inv ag, ClpP mod, HEK293 tox, DRD3 antagonist, GLP1R ag)
COc1ccc(C(=O)CC(=O)c2ccccc2)cc1	none (no result: ClpP mod)
COc1cc(Br)cc(C=Nc2cccc(C(F)(F)F)c2)c1O	GLP1R inv ag inconclusive, DRD3 antagonist -81
Cc1ccc(C(=O)C2CCN(C(=O)c3ccc(C)cc3)CC2)cc1	GLP1R inv ag 8.91µM
Cc1ccc(-n2c(/C=C/c3c(C)n(C)c4ccccc34)nc3ccccc3c2=O)cc1	none (no result: DRD3 antagonist, GLP1R ag)
COc1ccc(C(NC(=O)C2CCN(Cc3ccc(Oc4ccccc4)cc3)CC2)c2ccccc2C)cn1 (configuration not stated)	GLP1R inv ag inconclusive, DRD3 antagonist -79

Bioassay records (PubChem BioAssay)
